Design in all cases: scale not given: direction of the effect not stated beside the values
Experiment [1] has as its target Protein translocase subunit SecA (Escherichia coli (strain K12)) (UniProt P10408). The experiment is described as follows: Assay to Identify E. coli SecA ATPase Inhibitors. In kind it is functional. As to conditions: 30 µM.
For experiment [2], the target named is T1, Ubiquitin-activating enzyme e1, putative (Leishmania donovani (strain BPK282A1)) (UniProt E9BSI1).
T1 sequence (whole entry): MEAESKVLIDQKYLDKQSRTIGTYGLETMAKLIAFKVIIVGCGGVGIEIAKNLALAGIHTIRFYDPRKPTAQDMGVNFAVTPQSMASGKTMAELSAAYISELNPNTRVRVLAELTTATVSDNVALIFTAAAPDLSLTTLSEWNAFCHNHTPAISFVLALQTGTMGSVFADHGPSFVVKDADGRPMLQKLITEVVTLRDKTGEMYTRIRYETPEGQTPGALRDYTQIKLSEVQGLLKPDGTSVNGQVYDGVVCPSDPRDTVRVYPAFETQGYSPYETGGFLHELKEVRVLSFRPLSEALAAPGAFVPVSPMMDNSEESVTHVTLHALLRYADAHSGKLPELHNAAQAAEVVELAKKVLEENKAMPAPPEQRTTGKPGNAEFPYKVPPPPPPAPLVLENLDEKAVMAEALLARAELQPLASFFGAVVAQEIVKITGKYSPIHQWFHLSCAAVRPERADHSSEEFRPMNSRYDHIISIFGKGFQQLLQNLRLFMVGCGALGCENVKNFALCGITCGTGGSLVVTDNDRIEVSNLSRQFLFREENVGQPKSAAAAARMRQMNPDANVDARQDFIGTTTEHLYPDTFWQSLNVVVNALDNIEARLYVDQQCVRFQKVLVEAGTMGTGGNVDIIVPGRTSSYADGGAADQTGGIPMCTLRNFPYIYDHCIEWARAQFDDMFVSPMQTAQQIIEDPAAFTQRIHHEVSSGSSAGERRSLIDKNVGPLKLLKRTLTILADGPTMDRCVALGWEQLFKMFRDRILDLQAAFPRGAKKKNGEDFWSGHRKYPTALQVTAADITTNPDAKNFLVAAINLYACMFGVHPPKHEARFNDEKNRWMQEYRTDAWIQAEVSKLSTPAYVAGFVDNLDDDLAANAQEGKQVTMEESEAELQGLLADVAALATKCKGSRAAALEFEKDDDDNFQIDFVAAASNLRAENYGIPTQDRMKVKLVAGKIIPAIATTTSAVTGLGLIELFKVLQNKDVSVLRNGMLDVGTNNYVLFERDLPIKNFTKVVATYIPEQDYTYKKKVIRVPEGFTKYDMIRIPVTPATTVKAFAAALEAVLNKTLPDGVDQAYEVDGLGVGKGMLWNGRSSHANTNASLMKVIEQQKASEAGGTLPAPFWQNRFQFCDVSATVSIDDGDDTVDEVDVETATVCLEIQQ
As to the kind of experiment: Leishmania donovani Ubiquitin Activating Enzyme (LdE1). In kind it is functional. The conditions noted are these: 30 µM.

The target in experiment [3] is AMP-activated protein kinase, AMPK (Homo sapiens) (UniProt P54646+O43741+P54619+Q9UGJ0+Q9Y478+Q13131+Q9UGI9). As to the kind of experiment: AMP-dependent Kinase enzyme assay. An in vitro enzyme assay that detects ADP turnover that is directly proportional to AMPK activity. This uses naive AMPK that is activated during the assay with MK-8722. It is filed as functional. As to conditions: 30 µM.

Experiment [4] has as its target Sialic acid-binding Ig-like lectin 9 (Homo sapiens) (UniProt Q9Y336). The experiment is described as follows: Hs-Siglec9 ALPHAscreen SOP 20170721. The conditions noted are these: 10 µM. On the technique in general: In Alpha technology, singlet oxygen from a donor bead excites a nearby acceptor bead.
For a further experiment, the system named is Trypanosoma cruzi. The experiment is described as follows: Trypanosoma cruzi phosphomannomutase and mannose-1-phosphate guanylyltransferase assay. The conditions noted are these: 10 µM. It is filed as functional.
Experiment [5] deals with T2, Arginase-2, mitochondrial (Homo sapiens) (UniProt P78540).
T2 sequence (whole entry): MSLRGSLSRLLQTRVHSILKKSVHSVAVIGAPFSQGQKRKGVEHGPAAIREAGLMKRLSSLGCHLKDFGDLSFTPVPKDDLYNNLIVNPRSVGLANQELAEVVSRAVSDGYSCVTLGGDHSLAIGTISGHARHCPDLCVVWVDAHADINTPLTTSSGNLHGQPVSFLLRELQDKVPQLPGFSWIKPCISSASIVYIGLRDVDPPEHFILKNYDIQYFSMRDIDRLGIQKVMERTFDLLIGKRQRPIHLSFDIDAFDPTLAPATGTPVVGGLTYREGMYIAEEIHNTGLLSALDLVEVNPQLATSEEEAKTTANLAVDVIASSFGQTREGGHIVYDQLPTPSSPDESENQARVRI
The experiment is described as follows: in vitro enzyme assay to detect the production of urea directly proportional to the activity of Arginase II. Further: in the data most compounds retested in dose-response had high values. It is filed as functional. The conditions noted are these: 33.3 µM.

In experiment [6] the target is T3, Proteasome subunit beta (Trypanosoma cruzi) (UniProt O96673).
T3 sequence (whole entry): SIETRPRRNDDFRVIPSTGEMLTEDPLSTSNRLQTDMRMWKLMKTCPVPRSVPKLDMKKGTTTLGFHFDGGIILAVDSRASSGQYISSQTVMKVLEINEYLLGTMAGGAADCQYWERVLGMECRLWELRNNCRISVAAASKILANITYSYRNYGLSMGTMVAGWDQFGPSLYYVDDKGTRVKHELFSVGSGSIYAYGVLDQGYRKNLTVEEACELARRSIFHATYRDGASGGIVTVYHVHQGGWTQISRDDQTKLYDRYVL
As to the kind of experiment: Trypanosoma cruzi proteasome chymotrypsin-like activity (TcProtChymo) assay. Further: in the data most compounds retested in dose-response had high values. As to conditions: 9.37 µM. In kind it is functional.

The species entered for a further experiment is Homo sapiens. As to the kind of experiment: To identify inhibition of the IFN signalling (Jak-Stat) pathway via expression of an eGFP reporter gene under the control of an IFN-stimulated response element (ISRE) containing MxA promoter. The conditions noted are these: 30 µM. In kind it is functional. Background: Reporter assays use an easily measured gene product as a stand-in for the process of interest.

Experiment [7] has as its target T4, Tyrosyl-tRNA synthetase, putative (Trypanosoma cruzi (strain CL Brener)) (UniProt Q4DSP6).
T4 sequence (whole entry): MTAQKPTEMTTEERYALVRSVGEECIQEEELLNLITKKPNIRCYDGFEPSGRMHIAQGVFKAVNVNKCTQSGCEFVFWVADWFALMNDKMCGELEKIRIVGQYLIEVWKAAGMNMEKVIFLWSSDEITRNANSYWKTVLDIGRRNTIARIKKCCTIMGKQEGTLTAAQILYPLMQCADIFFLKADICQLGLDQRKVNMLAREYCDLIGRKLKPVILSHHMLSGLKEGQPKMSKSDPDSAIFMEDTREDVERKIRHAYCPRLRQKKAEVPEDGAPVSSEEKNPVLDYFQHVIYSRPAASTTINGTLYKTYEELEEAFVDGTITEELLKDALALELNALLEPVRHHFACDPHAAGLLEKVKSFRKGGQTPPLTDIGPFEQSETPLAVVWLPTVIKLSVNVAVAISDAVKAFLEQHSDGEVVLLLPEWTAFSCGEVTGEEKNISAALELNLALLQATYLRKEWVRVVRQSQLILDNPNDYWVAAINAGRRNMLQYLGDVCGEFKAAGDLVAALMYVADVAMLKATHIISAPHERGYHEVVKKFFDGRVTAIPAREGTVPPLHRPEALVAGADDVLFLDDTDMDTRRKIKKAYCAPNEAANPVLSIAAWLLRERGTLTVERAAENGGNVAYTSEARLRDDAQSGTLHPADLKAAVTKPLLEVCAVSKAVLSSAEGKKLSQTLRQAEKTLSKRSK
As to the kind of experiment: Trypanosoma cruzi tyrosyl tRNA synthetase (TcYRS) _High Tyrosine SOP. Further: in the data most compounds retested in dose-response had high values. In kind it is functional. The conditions noted are these: 30 µM.

For experiment [8], the target named is T4, Tyrosyl-tRNA synthetase, putative (Trypanosoma cruzi (strain CL Brener)). As to the kind of experiment: Trypanosoma cruzi tyrosyl tRNA synthetase (TcYRS) SOP. In kind it is functional. As to conditions: 30 µM.
In experiment [9] the target is Chromo domain-containing protein 1 (Saccharomyces cerevisiae (strain ATCC 204508 / S288c) (Baker's yeast)) (UniProt P32657). The experiment is described as follows: ScCHD-1 Enzyme Inhibition Assay. Further: in the data most compounds retested in dose-response had high values. As to conditions: 30 µM. It is filed as functional.
Chromo domain-containing protein 1 (Saccharomyces cerevisiae (strain ATCC 204508 / S288c) (Baker's yeast)), sequence (P32657 whole entry, the tested form may be a part): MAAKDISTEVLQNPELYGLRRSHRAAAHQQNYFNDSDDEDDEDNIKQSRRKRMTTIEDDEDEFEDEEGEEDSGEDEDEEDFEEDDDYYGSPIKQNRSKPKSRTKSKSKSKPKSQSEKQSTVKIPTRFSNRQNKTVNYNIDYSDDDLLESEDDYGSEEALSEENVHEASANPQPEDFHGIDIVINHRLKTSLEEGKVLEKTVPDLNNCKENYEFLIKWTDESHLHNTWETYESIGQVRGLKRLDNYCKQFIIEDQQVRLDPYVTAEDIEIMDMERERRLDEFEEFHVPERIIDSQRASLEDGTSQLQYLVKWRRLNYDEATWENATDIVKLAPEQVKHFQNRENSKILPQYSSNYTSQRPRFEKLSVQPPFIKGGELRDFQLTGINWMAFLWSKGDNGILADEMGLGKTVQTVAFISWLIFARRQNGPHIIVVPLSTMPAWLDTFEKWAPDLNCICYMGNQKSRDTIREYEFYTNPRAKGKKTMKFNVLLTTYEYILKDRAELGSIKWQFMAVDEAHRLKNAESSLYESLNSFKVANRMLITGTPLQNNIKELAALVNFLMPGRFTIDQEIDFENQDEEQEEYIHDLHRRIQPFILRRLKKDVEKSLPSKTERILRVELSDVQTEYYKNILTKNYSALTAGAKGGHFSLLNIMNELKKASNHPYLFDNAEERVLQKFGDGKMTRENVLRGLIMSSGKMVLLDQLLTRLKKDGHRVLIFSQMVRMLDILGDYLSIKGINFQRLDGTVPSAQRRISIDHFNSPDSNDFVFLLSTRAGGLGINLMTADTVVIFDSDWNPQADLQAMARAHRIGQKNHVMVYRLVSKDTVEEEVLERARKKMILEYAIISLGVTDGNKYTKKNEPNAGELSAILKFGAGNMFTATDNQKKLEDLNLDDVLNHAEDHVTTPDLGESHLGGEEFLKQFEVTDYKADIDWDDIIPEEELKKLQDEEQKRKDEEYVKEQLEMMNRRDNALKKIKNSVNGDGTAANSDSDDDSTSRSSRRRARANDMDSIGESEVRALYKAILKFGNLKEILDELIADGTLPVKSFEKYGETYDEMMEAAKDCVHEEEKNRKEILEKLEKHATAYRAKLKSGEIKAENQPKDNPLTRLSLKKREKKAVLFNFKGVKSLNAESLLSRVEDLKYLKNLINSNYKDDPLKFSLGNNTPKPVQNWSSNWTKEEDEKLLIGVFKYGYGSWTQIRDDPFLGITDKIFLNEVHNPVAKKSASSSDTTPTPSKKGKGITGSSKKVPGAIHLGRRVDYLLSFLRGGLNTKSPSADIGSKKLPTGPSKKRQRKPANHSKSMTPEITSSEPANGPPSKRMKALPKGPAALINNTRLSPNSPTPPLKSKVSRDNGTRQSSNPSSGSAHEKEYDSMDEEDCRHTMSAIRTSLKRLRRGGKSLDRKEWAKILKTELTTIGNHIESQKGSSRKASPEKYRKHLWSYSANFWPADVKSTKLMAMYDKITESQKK

For some of these results: Results with a measured potency or affinity are listed apart.

Protein translocase subunit SecA (Escherichia coli (strain K12)), sequence (P10408 whole entry): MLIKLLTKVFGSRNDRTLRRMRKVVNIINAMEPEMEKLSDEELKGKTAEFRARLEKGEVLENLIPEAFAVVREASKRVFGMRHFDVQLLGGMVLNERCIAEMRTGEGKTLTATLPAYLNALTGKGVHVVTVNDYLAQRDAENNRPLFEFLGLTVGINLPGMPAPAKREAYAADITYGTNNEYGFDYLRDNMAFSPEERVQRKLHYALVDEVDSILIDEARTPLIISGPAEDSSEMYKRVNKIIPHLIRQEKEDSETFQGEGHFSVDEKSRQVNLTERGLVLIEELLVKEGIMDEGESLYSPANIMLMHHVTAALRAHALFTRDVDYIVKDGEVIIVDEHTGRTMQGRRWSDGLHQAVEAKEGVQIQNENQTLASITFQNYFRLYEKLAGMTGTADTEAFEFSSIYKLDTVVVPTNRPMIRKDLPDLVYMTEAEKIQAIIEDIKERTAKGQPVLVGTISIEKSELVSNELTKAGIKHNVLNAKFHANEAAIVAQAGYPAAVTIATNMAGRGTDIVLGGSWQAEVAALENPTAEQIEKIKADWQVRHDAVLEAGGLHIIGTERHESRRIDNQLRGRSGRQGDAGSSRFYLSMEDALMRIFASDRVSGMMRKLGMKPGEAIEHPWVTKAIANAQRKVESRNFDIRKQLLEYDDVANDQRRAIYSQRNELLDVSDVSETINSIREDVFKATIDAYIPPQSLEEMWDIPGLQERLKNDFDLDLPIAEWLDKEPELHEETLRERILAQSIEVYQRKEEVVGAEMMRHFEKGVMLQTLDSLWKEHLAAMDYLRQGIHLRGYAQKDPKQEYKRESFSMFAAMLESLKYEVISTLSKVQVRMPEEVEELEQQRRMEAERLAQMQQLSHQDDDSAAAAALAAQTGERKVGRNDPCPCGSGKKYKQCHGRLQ
Sialic acid-binding Ig-like lectin 9 (Homo sapiens), sequence (Q9Y336 whole entry): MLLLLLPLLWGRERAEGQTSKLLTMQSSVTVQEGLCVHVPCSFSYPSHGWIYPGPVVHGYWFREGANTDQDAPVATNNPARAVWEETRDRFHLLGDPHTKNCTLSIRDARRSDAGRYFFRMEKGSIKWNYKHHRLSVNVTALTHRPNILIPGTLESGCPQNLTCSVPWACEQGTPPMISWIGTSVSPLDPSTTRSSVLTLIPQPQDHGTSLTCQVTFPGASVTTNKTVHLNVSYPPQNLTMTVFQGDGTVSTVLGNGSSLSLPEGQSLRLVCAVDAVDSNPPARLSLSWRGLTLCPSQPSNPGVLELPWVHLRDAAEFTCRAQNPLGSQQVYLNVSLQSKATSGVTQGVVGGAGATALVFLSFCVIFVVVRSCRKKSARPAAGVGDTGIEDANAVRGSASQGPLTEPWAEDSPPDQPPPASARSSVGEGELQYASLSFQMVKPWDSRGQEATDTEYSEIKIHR

Turning to `COc1cccc(CN2CCOC(Cn3nc(C)cc3C)C2)c1` (stereo unspecified), the Percent Effect in experiment [1] was -1.25%; in experiment [2] it was 2.7%; in [3], 25.1%; in experiment [4], -0.918%; in the experiment with Trypanosoma cruzi it was -4.88%; in experiment [5], 1.67%. Also, the Percent Effect is 18.2% in experiment [6]; -11.1% in the experiment filed under Homo sapiens; 7.92% in experiment [7]; 15.8% in experiment [8]; 8.67% in experiment [9].

`Cc1ccc(CN2CCCn3nnc(COCC4CC4)c3C2)s1`: the Percent Effect in experiment [1] is 0.823%; in experiment [2] it was 16%; in experiment [3], 9.89%; in experiment [4], -6.88%; with Trypanosoma cruzi, -2.76%; in experiment [5], -11%. Moreover, the Percent Effect is 6.96% in experiment [6]; 12.7% in the experiment filed under Homo sapiens; 5.32% in experiment [7]; 11.5% in experiment [8]; -3.12% in experiment [9].

On to `O=C(c1ccsc1)N1CCc2c(COCc3ccncc3)cncc2C1`, for which the Percent Effect in experiment [1] was 0.395%; in experiment [2] it was -8.22%; in experiment [3], 0.499%; in [4] it was 1.44%; with Trypanosoma cruzi, -0.397%; in experiment [5] it was 1.2%. Besides, the Percent Effect in [6] was 10%; in the experiment listed under Homo sapiens, 3.9%; in experiment [7], 3.12%; in experiment [8] it was 3.7%; in experiment [9] it was -0.158%.

Turning to `CCc1n[nH]c(C2CN(C(=O)CCc3cccs3)CCO2)n1` (stereo unspecified), the Percent Effect was -5.44% in experiment [1]; 11.4% in experiment [2]; -4.01% in [3]; -7.1% in [4]; 1.74% in the experiment on Trypanosoma cruzi; 0.645% in experiment [5]. The Percent Effect in experiment [6] was 8.23%; in the experiment filed under Homo sapiens, 1.68%; in experiment [7], 4.17%; in [8], 12.7%; in experiment [9], -38.8%.

`CCc1nc(C2CCCN(C(=O)c3ccc(OC(C)C)nc3)C2)no1` (stereo unspecified): the Percent Effect in experiment [1] is -8.81%; in [2], 5.2%; in [3], -0.62%; in experiment [4], -8.98%; with Trypanosoma cruzi it was -3.43%; in experiment [5] it was 3.16%. The Percent Effect in experiment [6] is 1.05%; in the experiment filed under Homo sapiens, 15.9%; in experiment [7] it was -0.952%; in experiment [8] it was 0%; in experiment [9], -17.8%.

As to `CCOc1ccccc1-c1noc(CN(C)Cc2cnn(C)c2)n1`, the Percent Effect in [1] was 1.46%; in experiment [2], 8.11%; in experiment [3], -5.04%; in [4], 7.46%; in the experiment with Trypanosoma cruzi, -2.12%; in experiment [5], -4.76%. Further, the Percent Effect in experiment [6] was 11.9%; in the experiment listed under Homo sapiens it was 4.5%; in experiment [7], 4.76%; in experiment [8] it was 9.76%; in experiment [9], -1.75%.

Turning to `Cn1ncc2c1C(COCC1CC1)CN(Cc1nccs1)C2` (stereo unspecified), the Percent Effect in [1] was -1.87%; in [2], 15.6%; in [3], -6.52%; in experiment [4], 0.425%; with Trypanosoma cruzi, 1.87%; in experiment [5], 5.81%. Also, the Percent Effect was 1.92% in experiment [6]; 28.4% in the experiment listed under Homo sapiens; 8.47% in experiment [7]; 14.1% in experiment [8]; -10.6% in experiment [9].

On to `COc1cccc(S(=O)(=O)CCN2CCCCC2)c1`, for which the Percent Effect in experiment [1] is -3.72%; in experiment [2] it was 8%; in [3], -7.74%; in experiment [4] it was 6.82%; with Trypanosoma cruzi it was -5.94%; in [5], 1.56%. Besides, the Percent Effect in [6] was 22%; in the experiment listed under Homo sapiens, 20%; in experiment [7], 2.73%; in experiment [8] it was 8.64%; in experiment [9], -9.16%.

Take `CCNc1cc2c(nn1)CCN(C(=O)Cc1noc3ccccc13)C2`: the Percent Effect in experiment [1] is -6.38%; in experiment [2] it was 13.2%; in experiment [3], -1.77%; in experiment [4], 6.44%; with Trypanosoma cruzi, 5.51%; in experiment [5], 0%. The Percent Effect in experiment [6] was -3.47%; in the experiment filed under Homo sapiens, 5.21%; in experiment [7], 4.43%; in [8], 16.1%; in experiment [9], -4.69%.

Consider `O=C(NCCCn1cncn1)N1CCCC(N2CCCC2)C1` (stereo unspecified), for which the Percent Effect in [1] is -3.14%; in experiment [2] it was 21.1%; in experiment [3], -6.64%; in experiment [4], -3.21%; in the experiment with Trypanosoma cruzi, 3.01%; in experiment [5] it was 2.3%. Moreover, the Percent Effect is 13.4% in experiment [6]; 14.6% in the experiment filed under Homo sapiens; 5.39% in experiment [7]; 19.5% in experiment [8]; -10.5% in experiment [9].

For `CCOC(=O)N1CCN(c2nc(NC)c3ccccc3n2)CC1`, the Percent Effect is -3.25% in experiment [1]; 4% in experiment [2]; -1.05% in experiment [3]; 9.22% in experiment [4]; 4.52% in the experiment with Trypanosoma cruzi; -5.46% in experiment [5]. Besides, the Percent Effect in [6] was 6.1%; in the experiment listed under Homo sapiens it was 3.01%; in experiment [7] it was 1.06%; in experiment [8], 5.13%; in experiment [9], -1.69%.

The record behind these values is ChEMBL document CHEMBL3988442, “University of Dundee, Small-Polar-MMV Screening Library” (2021).
